This note sets out measurements from PubChem BioAssay (NCATS).

Inconclusive results are not listed. Values without a mark were called inactive. Calls of active or inactive are those of the source. Calls follow the shape of the dose curve; as a rule, active = well fitted inhibition curve with a large enough effect; inconclusive = small, poorly fitted or top-dose-only effect; inactive = flat fitted curve, though single readings scatter.

Assay [1] deals with Glutathione peroxidase 1 (Homo sapiens) (UniProt P07203). The experiment in a line: Primary qHTS Assay for Inhibitors of Recombinant Selenoprotein Glutathione Peroxidase 1 (GPX1) (AID 1845191). Also: nearly all actives have a fitted effect of over 65% in size. Also: potency is read from the fitted curve at half-maximal effect. As to activity, negative = inhibition: % is scaled to controls: 0 for no effect and ±100 for the full control effect. Put shortly: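 Recombinant GPX1 (10 nM final) was preincubated with compound for 30 min at room temperature, then reacted with 1 mM GSH, 0.5 mM CHP, 0.5 mM NADPH and 100 nM glutathione reductase; NADPH fluorescence (340/450 nm) was read at 0 and 15 min.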
Glutathione peroxidase 1 (Homo sapiens), sequence (P07203 whole entry, looked up): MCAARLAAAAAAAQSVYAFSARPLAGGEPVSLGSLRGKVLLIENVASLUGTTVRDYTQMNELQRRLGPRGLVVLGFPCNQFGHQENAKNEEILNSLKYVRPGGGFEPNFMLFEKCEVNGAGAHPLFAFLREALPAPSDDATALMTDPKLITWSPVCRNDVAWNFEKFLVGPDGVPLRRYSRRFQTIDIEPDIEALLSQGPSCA
In general terms: In qHTS, concentration-response curves come from the screen itself.

Assay [2] concerns the target Phospholipid hydroperoxide glutathione peroxidase GPX4 (Homo sapiens) (UniProt P36969). In words: Primary qHTS Assay for Inhibitors of Recombinant Selenoprotein Glutathione Peroxidase 4 (GPX4) (AID 1845192). Also: nearly all actives have a fitted effect of over 65% in size. The procedure, abridged:
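GR-coupled readout: 100 nM GR, 1 mM GSH, 0.5 mM NADPH; NADPH fluorescence (ex 340/em 450 nm) read at t=0 and after 15 min RT. GPX4 200 nM, preincubated 30 min with compound; substrate 0.5 mM CHP.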

A short description of assay [3]: qHTS profiling for inhibitors of Plasmodium falciparum proliferation (AID 504749). Also: nearly all actives have a fitted effect of over 60% in size. Also: potency is read from the fitted curve at half-maximal effect.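 As to activity, negative = inhibition: 0% = DMSO vehicle and full inhibition = artemisinin control.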 The following applies: P. falciparum in erythrocytes, SYBR Green DNA, 72 h. Put shortly:
(§1)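 Parasite proliferation within erythrocytes, 72 h exposure. Endpoint: SYBR Green I fluorescence after overnight lysis at room temperature. Controls: 0.29 uM artemisinin, DMSO.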

The next assay relates to 3D7. The description is as above. The conditions noted are these: P. falciparum in erythrocytes, SYBR Green DNA, 72 h; series mostly up to 28.7 µM. Put shortly: as §1
The mark [4] stands for this setting: at 28.7 µM (top of the series), parasite line A.
[5] abbreviates: at 28.7 µM (top of the series), parasite line B.

Phospholipid hydroperoxide glutathione peroxidase GPX4 (Homo sapiens), sequence (P36969 whole entry, looked up): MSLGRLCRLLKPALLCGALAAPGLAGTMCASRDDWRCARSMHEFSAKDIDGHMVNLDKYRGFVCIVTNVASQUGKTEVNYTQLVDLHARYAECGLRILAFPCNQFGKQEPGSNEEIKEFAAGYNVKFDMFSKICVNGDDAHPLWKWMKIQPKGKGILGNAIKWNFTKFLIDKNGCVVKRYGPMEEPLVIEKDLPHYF

On to `CC(C)[C@H](N)C(=O)OCC(CO)OCn1cnc2c(=O)[nH]c(N)nc21` (stereo partly drawn), for which the Potency entry (in assay [1]; in assay [2]; in the assay on 3D7) was “inactive” in each case. Further, the activity, negative = inhibition was 14.7% in assay [3] (setting [4]) and 6.07% in assay [3] (setting [5]).

For the molecule `Cc1ncc(COP(=O)(O)O)c(CN)c1O`, the Potency result (in assay [1]; in assay [2]; with 3D7) was “inactive” each time. For the same molecule, the activity, negative = inhibition in assay [3] (setting [4]) was -3.16%; in assay [3] (setting [5]), 3.16%.

For the molecule `Cc1cc(-c2ccc(N=Nc3ccc4c(S(=O)(=O)O)cc(S(=O)(=O)O)c(N)c4c3O)c(C)c2)ccc1N=Nc1ccc2c(S(=O)(=O)O)cc(S(=O)(=O)O)c(N)c2c1O`, the Potency entry (in assay [1]; in assay [2]; in the assay with 3D7) was “inactive” throughout. Moreover, the activity, negative = inhibition is 3.16% in assay [3] (setting [4]) and 5.39% in assay [3] (setting [5]).

Regarding `CC(=O)N=c1sc(S(N)(=O)=O)nn1C`, the Potency result (in assay [1]; in assay [2]; with 3D7) was “inactive” in each case. The activity, negative = inhibition was -0.509% in assay [3] (at 12.8 µM (top of the series), parasite line A) and -5.64% in assay [3] (at 12.8 µM (top of the series), parasite line B).

Take `FC(F)OC(Cl)C(F)(F)F` (stereo not drawn): the Potency result (in assay [1]; in assay [2]; in the assay on 3D7) was “inactive” each time. For the same molecule, the activity, negative = inhibition in assay [3] (setting [4]) was 2.2%; in assay [3] (setting [5]), 13%.

Regarding `Nc1nc(=O)n([C@@H]2CS[C@H](CO)O2)cc1F`, the Potency result (in assay [1]; in assay [2]; in the assay on 3D7) was “inactive” throughout. The results for the activity, negative = inhibition in assay [3] (setting [4]) and in assay [3] (setting [5]) were 2.36% and 4.33%, respectively.

For the molecule `NC(=O)[C@H]1O[C@@H](O)[C@H](O)[C@@H](O)[C@@H]1O`, the Potency entry (in assay [1]; in assay [2]; in the assay with 3D7) was “inactive” throughout. Besides, the results for the activity, negative = inhibition in assay [3] (setting [4]) and in assay [3] (setting [5]) were 12.1% and 13.4%, respectively.

Consider `c1ccc2ccccc2c1`, for which the Potency result (in assay [1]; in assay [2]; with 3D7) was “inactive” each time. The activity, negative = inhibition in assay [3] (setting [4]) is 8.79%; in assay [3] (setting [5]), 4.51%.

Turning to `CC(C)(CO)[C@@H](O)C(=O)NCCC(=O)NCCSSCCNC(=O)CCNC(=O)[C@H](O)C(C)(C)CO`, the Potency result (in assay [1]; in assay [2]; in the assay with 3D7) was “inactive” each time. Moreover, the activity, negative = inhibition in assay [3] (setting [4]) is -1%; in assay [3] (setting [5]), -2.45%.

Take `O=C(O)c1ccc(NC(=O)[C@H](Cc2ccc(O)cc2)NC(=O)c2ccccc2)cc1`: the Potency result (in assay [1]; in assay [2]; in the assay on 3D7) was “inactive” throughout. Further, the activity, negative = inhibition was 3.76% in assay [3] (setting [4]) and 5.17% in assay [3] (setting [5]).

On to `C[C@@](Cc1ccc(O)c(O)c1)(NN)C(=O)O`, for which the Potency result (in assay [1]; in assay [2]; in the assay with 3D7) was “inactive” each time. For the same molecule, the activity, negative = inhibition is -19.2% in assay [3] (setting [4]) and -6.85% in assay [3] (setting [5]).

With `O=C1c2ccccc2C(=O)c2c1ccc(O)c2O`, the Potency result (in assay [1]; in assay [2]; in the assay on 3D7) was “inactive” throughout. Further, the activity, negative = inhibition in assay [3] (setting [4]) was 4.44%; in assay [3] (setting [5]), -3.93%.

For `CC(CN(C)C)CN1c2ccccc2Sc2ccc(C(F)(F)F)cc21` (stereo not drawn), the Potency result (in assay [1]; in assay [2]; with 3D7) was “inactive” throughout. Besides, in assay [3] (parasite line A), the Potency was 11.2 µM (active).

For the molecule `CCC(C(=O)NC(N)=O)c1ccccc1` (stereo not drawn), the Potency result (in assay [1]; in assay [2]; in the assay on 3D7) was “inactive” in each case. For the same molecule, the activity, negative = inhibition was -3.47% in assay [3] (setting [4]) and 11.3% in assay [3] (setting [5]).

As for `CNC(=O)c1c(I)c(C(=O)NCC(=O)Nc2c(I)c(C(=O)O)c(I)c(C(=O)NCCO)c2I)c(I)c(N(C)C(C)=O)c1I`, the Potency result (in assay [1]; in assay [2]; with 3D7) was “inactive” each time. Also, in assay [3] (setting [5]), the activity, negative = inhibition is 2.12%.

For `COc1ccc(/C=C/C(=O)OCCC(C)C)cc1`, the Potency result (in assay [1]; in assay [2]; in the assay on 3D7) was “inactive” throughout. The activity, negative = inhibition was 6.28% in assay [3] (setting [4]) and 14.5% in assay [3] (setting [5]).

As for `CC1CCCCN1CCCOC(=O)c1ccccc1` (stereo not drawn), the Potency entry (in assay [1]; in assay [2]; in the assay with 3D7) was “inactive” each time. Besides, the activity, negative = inhibition is 3.84% in assay [3] (setting [4]) and 9.27% in assay [3] (setting [5]).

On to `Cc1cccc(C)c1NC(=O)C1CCCCN1C` (stereo not drawn), for which the Potency entry (in assay [1]; in assay [2]; in the assay with 3D7) was “inactive” in each case. The activity, negative = inhibition in assay [3] (setting [4]) was -4.61%; in assay [3] (setting [5]), -9.47%.

For `C[Se]CC[C@H](N)C(=O)O`, the Potency entry (in assay [1]; in assay [2]; in the assay on 3D7) was “inactive” throughout. Besides, the activity, negative = inhibition in assay [3] (setting [4]) is 7.69%; in assay [3] (setting [5]), 13.1%.

With `Cc1cc(-c2ccc(N=Nc3c(S(=O)(=O)O)cc4cc(S(=O)(=O)O)cc(N)c4c3O)c(C)c2)ccc1N=Nc1c(S(=O)(=O)O)cc2cc(S(=O)(=O)O)cc(N)c2c1O`, the Potency result (in assay [1]; in assay [2]; with 3D7) was “inactive” in each case.

`CSc1nc2cc(Oc3cccc(Cl)c3Cl)c(Cl)cc2[nH]1`: in assay [1], the Potency entry is “inactive”. Besides, the Potency in assay [3] (parasite line A) was 3.98 µM (active); in assay [3] (parasite line B), 11.2 µM (active).

`Cc1ccc(S(=O)(=O)O)cc1C`: the Potency entry (in assay [1]; in assay [2]; in the assay with 3D7) was “inactive” each time. For the same molecule, the activity, negative = inhibition in assay [3] (setting [4]) was 8.18%; in assay [3] (setting [5]), 4.98%.

On to `CCCCCc1ccc(C)cc1O`, for which the Potency result (in assay [1]; in assay [2]; in the assay with 3D7) was “inactive” throughout. In addition, the activity, negative = inhibition in assay [3] (setting [4]) is -9.62%.

As for `O=C1[O][Bi][O]c2ccccc21`, the outcome in assay [1] is “inactive [at 0.4 µM]”; in assay [2], “inactive [at 0.409 µM]”. Besides, the activity, negative = inhibition in assay [3] (setting [4]) is 7.71%; in assay [3] (setting [5]), 1.44%. In the assay on 3D7, the Potency result was “inactive”.

Consider `Nc1ccc(N=Nc2ccccc2)c(N)n1`, for which the Potency result (in assay [1]; in assay [2]; in the assay with 3D7) was “inactive” throughout. In addition, the Potency in assay [3] (parasite line A) was 10 µM (active).

Regarding `O=P(O)(O)OP(=O)(O)O`, the Potency result (in assay [1]; in assay [2]; in the assay on 3D7) was “inactive” in each case. The activity, negative = inhibition in assay [3] (setting [4]) was -13.9%.

Take `CNC(=O)C[C@@H](N)C(=O)N[C@@H](C(=O)N[C@@H]1C(=O)N2[C@@H]1SC(C)(C)[C@@H]2C(=O)O)c1ccc(O)cc1`: the Potency entry (in assay [1]; in assay [2]; in the assay on 3D7) was “inactive” each time. Also, the activity, negative = inhibition in assay [3] (setting [4]) was 11.3%; in assay [3] (setting [5]), 15.8%.

With `CC(C)CCCC(C)NC(C)C` (stereo not drawn), the Potency entry (in assay [1]; in assay [2]; in the assay with 3D7) was “inactive” in each case. In addition, the activity, negative = inhibition was -16.1% in assay [3] (setting [4]) and -1.21% in assay [3] (setting [5]).

Consider `CN(C)CCC=C1c2ccccc2C(C)(C)c2ccccc21`, for which the Potency entry (in assay [1]; in assay [2]; with 3D7) was “inactive” in each case.

Regarding `Cc1cc(=O)c(C(=O)N[C@@H](C(=O)N[C@@H]2C(=O)N3C(C(=O)O)=C(CSc4nnnn4C)CS[C@H]23)c2ccc(O)cc2)c[nH]1`, in assay [1], the Potency is 12.8 µM (active). Further, the activity, negative = inhibition in assay [3] (setting [4]) was 5.19%; in assay [3] (setting [5]), 9.95%. For the same molecule, the Potency entry in the assay on 3D7 is “inactive”.
